In PubChem BioAssay (EPA / NIEHS) one finds outcome and AC50 data, which are given here for seven compounds.

SMILES strings stand for the structures. Values joined by “and” are separate entries in the source; they are usually repeats but may differ in a detail not shown here. Equal entries are not always repeated. Records with an inconclusive call do not appear. A structure can be active in one record and inactive in another. Active and inactive are the calls of the source. Rule for the calls, unless noted: active = hit-call score of the fitted dose curve at least 0.9, where 1 is the maximum; inconclusive = response in the unintended direction; inactive = score below 0.9.

Experiment [1] has as its target Estrogen receptor (Homo sapiens) (UniProt P03372). The experiment can be described thus: NVS_NR_hER: NovaScreen (NVS) Nuclear Receptor Binding Assay for human Estrogen Receptor (ER) (AID 2283348). An outline of the steps:
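Radiodetection of ligand displacement in a lysate-based, cell-free format using MCF7 extracts, read at 18 hours. Duplicate 25 uM primary testing, then concentration series for actives.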

Experiment [2] in a line: TOX21_p53_BLA_p2_viability: Viability Assessment in the Tox21 HCT-116 p53 Agonism Beta-lactamase Assay, Phase 2 (AID 2283591).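 Note: compound exposure lasted 16 h at 37 °C; actives lower the ATP signal meaning cytotoxicity.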 An outline of the steps:
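HCT-116 p53-bla cells (4000/well) rested 5 h at 37C, then received compounds in DMSO (217-fold dilution) for 16 h at 37C, 5% CO2. After the CCF4 read, CellTiter-Glo was added; ATP luminescence was read after 30 min at room temperature.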

For experiment [3], the target named is Cellular tumor antigen p53 (Homo sapiens) (UniProt P04637). Description: TOX21_p53_BLA_p2_ratio: Tox21 HCT-116 p53 Agonism Beta-lactamase Assay, Ratio, Phase 2 (AID 2283592). An outline of the steps: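 DMSO-normalized, positive-direction endpoint derived from the 460 nm/530 nm FRET ratio in HCT116 p53 beta-lactamase reporter cells exposed 16 h at 37C and loaded with CCF4-AM for 2 h.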

A short description of experiment [4]: TOX21_p53_BLA_p3_viability: Viability Assessment in the Tox21 HCT-116 p53 Agonism Beta-lactamase Assay, Phase 3 (AID 2283593).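 Note: cells exposed to compound for 16 h before reading.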 An outline of the steps: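 HCT-116 cells (4000/well) rested 5 h at 37C, then got DMSO compounds by pin tool (217-fold dilution) for 16 h at 37C, 5% CO2. After the bla read, CellTiter-Glo was added and luminescence read at 30 min, room temperature.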

The target in experiment [5] is Cellular tumor antigen p53 (Homo sapiens) (UniProt P04637). Description: TOX21_p53_BLA_p3_ratio: Tox21 HCT-116 p53 Agonism Beta-lactamase Assay, Ratio, Phase 3 (AID 2283596). An outline of the steps: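 Cells were seeded at 4000/well, rested 5 h at 37C, then dosed with DMSO compound solutions (217-fold dilution) for 16 h. CCF4-AM substrate was loaded for 2 h at room temperature, and the 460/530 nm emission ratio was fitted for gain of signal versus DMSO.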

Experiment [6] shares this target. Description: TOX21_p53_BLA_p5_ratio: Tox21 HCT-116 p53 Agonism Beta-lactamase Assay, Ratio, Phase 5 (AID 2283599). In short, it runs like this:
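HCT-116 cells carrying a p53-inducible beta-lactamase reporter were seeded at 4000 cells/well and dosed after 5 h with compound in DMSO (217-fold dilution). After 16 h at 37C, CCF4-AM substrate was added for 2 h, and the 460/530 nm emission ratio was scored as gain-of-signal versus DMSO.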

Experiment [7] in a line: TOX21_p53_BLA_p5_viability: Viability Assessment in the Tox21 HCT-116 p53 Agonism Beta-lactamase Assay, Phase 5 (AID 2283600). In short, it runs like this: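 Here cell health was gauged by ATP levels in wells holding 4000 cells, each treated 16 h with DMSO-delivered compounds at 217-fold dilution; reduced luminescence marked toxicity.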
The target in experiment [8] is Cellular tumor antigen p53 (Homo sapiens) (UniProt P04637). Description: TOX21_p53_BLA_p4_ratio: Tox21 HCT-116 p53 Agonism Beta-lactamase Assay, Ratio, Phase 4 (AID 2283601). An outline of the steps:
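HCT116 cells carrying an inducible beta-lactamase reporter were plated at 4000 cells/well, rested 5 h, then exposed to compounds in DMSO (217-fold dilution) for 16 h at 37C. CCF4-AM substrate was loaded 2 h at room temperature; 460/530 nm emission ratio scored gain-of-signal versus DMSO.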

The target in experiment [9] is CCAAT/enhancer-binding protein beta (Homo sapiens) (UniProt P17676). The experiment can be described thus: ATG_C_EBP_CIS: Attagene CIS-FACTORIAL HepG2 Assay for human CCAAT/Enhancer Binding Protein (C/EBP) beta (AID 2282927; active = hit-call score of the fitted dose curve at least 0.9, where 1 is the maximum; inactive = score below 0.9). The following applies: HepG2 Attagene cis-factorial transcription factor reporter; actives raise or lower the signal. An outline of the steps:
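Following a 24 h incubation with test chemical, transfected HepG2 cells yielded RNA whose reporter transcripts were quantified by RT-PCR and fluorescent capillary electrophoresis, with DMSO serving as baseline for bidirectional fitting.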

Experiment [10] in a line: ATG_CMV_CIS: Attagene CIS-FACTORIAL HepG2 Assay for human CMV (Internal Marker) (AID 2282928; active = hit-call score of the fitted dose curve at least 0.9, where 1 is the maximum; inactive = score below 0.9;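 note: endpoint acts as a background internal control marker rather than a target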). The following applies: HepG2 CMV promoter reporter, transcription factor profiling; actives raise or lower the signal. In short, it runs like this:
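Reporter transcripts from transfected HepG2 cells are isolated after 24 h of chemical dosing, reverse-transcribed and amplified. Fragments labeled with 6-FAM are cut with HpaI and quantified by capillary electrophoresis; DMSO defines baseline.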

Experiment [11] in a line: ATG_AP_2_CIS: Attagene CIS-FACTORIAL HepG2 Assay for human Activator Protein 2 (AP-2) (AID 2282932; active = hit-call score of the fitted dose curve at least 0.9, where 1 is the maximum; inactive = score below 0.9). The following applies: HepG2 AP-2 cis-reporter, Attagene transcription factor profiling; actives raise or lower the signal. An outline of the steps:
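Assay in transfected HepG2 with promoter-regulated reporters, 24 h incubation after dosing. Signal is reporter mRNA fluorescence (RT-PCR, capillary electrophoresis), analysed for both increases and decreases relative to DMSO controls.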

Experiment [12] is described as follows: ATG_BRE_CIS: Attagene CIS-FACTORIAL HepG2 Assay for human Bone Morphogenetic Protein (BMP) Response Element (BRE) (AID 2282933; active = hit-call score of the fitted dose curve at least 0.9, where 1 is the maximum; inactive = score below 0.9). The following applies: HepG2 BMP response element reporter, Attagene transcription factor profiling; actives raise or lower the signal. An outline of the steps:
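Endogenous transcription factor activity read in transiently transfected HepG2 cells after 24 h chemical exposure. Bidirectional curve fitting against DMSO; readout is reporter transcript level by RT-PCR with capillary electrophoresis of labelled products.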

Experiment [13] concerns the target Transcription factor E2F1 (Homo sapiens) (UniProt Q01094). The experiment can be described thus: ATG_E2F_CIS: Attagene CIS-FACTORIAL HepG2 Assay for human E2F Transcription Factor 1 (AID 2282935; active = hit-call score of the fitted dose curve at least 0.9, where 1 is the maximum; inactive = score below 0.9). The following applies: HepG2 Attagene cis-reporter, E2F reporter RNA transcripts; actives raise or lower the signal. An outline of the steps: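 In this cis-factorial format, endogenous factor activity drives transfected reporters in HepG2; transcripts collected at 24 h are quantified by fluorescence after RT-PCR and capillary separation.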

Experiment [14] can be described thus: ATG_E_Box_CIS: Attagene CIS-FACTORIAL HepG2 Assay for human Enhancer Box (E-box) (AID 2282936; active = hit-call score of the fitted dose curve at least 0.9, where 1 is the maximum; inactive = score below 0.9). The following applies: HepG2 E-box cis-reporter transcription, actives raise or lower the signal. An outline of the steps:
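Measured 24 h post-dosing in HepG2 cells transfected with multiple cis-regulated reporter units, signal being reporter mRNA induction detected by fluorescent RT-PCR with capillary electrophoresis; gain or loss fitted against DMSO.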

Experiment [15] can be described thus: ATG_M_61_CIS: Attagene CIS-FACTORIAL HepG2 Assay for M61 Transcription Factor (Internal Marker) (AID 2282937; active = hit-call score of the fitted dose curve at least 0.9, where 1 is the maximum; inactive = score below 0.9). The following applies: HepG2 Attagene CIS-FACTORIAL M61 internal marker reporter; actives raise or lower the signal. In short, it runs like this:
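Readout: fluorescent reporter mRNA fragments resolved by capillary electrophoresis after RT-PCR. Transiently transfected human HepG2 cells carried MRTU constructs reporting endogenous TF activity; 24 h chemical exposure; gain or loss of signal fitted relative to DMSO.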

The nature of experiment [16]: ATG_EGR_CIS: Attagene CIS-FACTORIAL HepG2 Assay for human Early Growth Response 1 (EGR1) (AID 2282938; active = hit-call score of the fitted dose curve at least 0.9, where 1 is the maximum; inactive = score below 0.9). The following applies: HepG2 Attagene CIS-FACTORIAL EGR reporter mRNA; actives raise or lower the signal. An outline of the steps:
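Read-out: fluorescent reporter-mRNA fragments resolved by capillary electrophoresis after RT-PCR, 24 h post-dose in transiently transfected HepG2. Endogenous transcription-factor activity reported via cis-element-regulated reporter units; gain or loss fitted relative to DMSO.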

Experiment [17] in a line: ATG_M_19_CIS: Attagene CIS-FACTORIAL HepG2 Assay for M19 Transcription Factor (Internal Marker) (AID 2282939; active = hit-call score of the fitted dose curve at least 0.9, where 1 is the maximum; inactive = score below 0.9). The settings on record: HepG2 Attagene CIS-FACTORIAL M19 internal marker reporter; actives raise or lower the signal. In short, it runs like this: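 Internal marker readout, fitted in both directions against DMSO, from HepG2 cells carrying transfected cis-element reporter constructs; RT-PCR and capillary electrophoresis of reporter mRNA after 24 h exposure.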

Experiment [18] is described as follows: ATG_GATA_CIS: Attagene CIS-FACTORIAL HepG2 Assay for human GATA Binding Protein (AID 2282944; active = hit-call score of the fitted dose curve at least 0.9, where 1 is the maximum; inactive = score below 0.9). The following applies: HepG2 GATA cis-element reporter, Attagene multiplex mRNA; actives raise or lower the signal. In short, it runs like this:
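Reporter transcripts from a GATA cis-regulated unit, among multiplexed reporters in transfected HepG2 cells, were measured by RT-PCR with capillary electrophoresis after 24 h dosing. Induction or loss scored relative to DMSO.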

A short description of experiment [19]: ATG_GLI_CIS: Attagene CIS-FACTORIAL HepG2 Assay for human Zinc Finger Protein GLI1 (AID 2282945; active = hit-call score of the fitted dose curve at least 0.9, where 1 is the maximum; inactive = score below 0.9). The settings on record: HepG2, Attagene cis-factorial reporter mRNA, GLI element; actives raise or lower the signal. In short, it runs like this: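 HepG2 cells transiently transfected with cis-promoter multiplexed reporter units report endogenous transcription factor activity. After 24 h chemical exposure, reporter mRNA was quantified by RT-PCR, 6-FAM labelling, HpaI digestion and capillary electrophoresis, with bidirectional fitting against DMSO.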

The nature of experiment [20]: TOX21_p53_BLA_p4_viability: Viability Assessment in the Tox21 HCT-116 p53 Agonism Beta-lactamase Assay, Phase 4 (AID 2283597).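 Note: hits lower the luminescence signal meaning cytotoxicity.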 An outline of the steps: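 In this multiplexed secondary endpoint, HCT116 cells (4000 per well, compound at 5 h, 16 h treatment) received CellTiter-Glo after the beta-lactamase read. Luminescence after 30 min RT reflects ATP, and falling signal marks cytotoxicity.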

Chain of Cellular tumor antigen p53 (Homo sapiens) (P04637 whole entry, looked up): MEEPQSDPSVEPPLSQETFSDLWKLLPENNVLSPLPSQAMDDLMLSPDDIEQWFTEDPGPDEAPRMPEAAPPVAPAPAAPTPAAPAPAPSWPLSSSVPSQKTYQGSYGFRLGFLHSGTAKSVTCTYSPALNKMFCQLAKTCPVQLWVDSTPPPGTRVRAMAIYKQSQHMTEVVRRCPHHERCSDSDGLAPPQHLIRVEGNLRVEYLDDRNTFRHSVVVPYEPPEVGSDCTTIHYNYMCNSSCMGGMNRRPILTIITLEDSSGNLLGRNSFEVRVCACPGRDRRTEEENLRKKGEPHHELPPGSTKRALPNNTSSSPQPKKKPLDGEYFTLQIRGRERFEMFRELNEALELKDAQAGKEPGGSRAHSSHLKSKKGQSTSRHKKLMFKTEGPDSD
Chain of Estrogen receptor (Homo sapiens) (P03372 whole entry, looked up): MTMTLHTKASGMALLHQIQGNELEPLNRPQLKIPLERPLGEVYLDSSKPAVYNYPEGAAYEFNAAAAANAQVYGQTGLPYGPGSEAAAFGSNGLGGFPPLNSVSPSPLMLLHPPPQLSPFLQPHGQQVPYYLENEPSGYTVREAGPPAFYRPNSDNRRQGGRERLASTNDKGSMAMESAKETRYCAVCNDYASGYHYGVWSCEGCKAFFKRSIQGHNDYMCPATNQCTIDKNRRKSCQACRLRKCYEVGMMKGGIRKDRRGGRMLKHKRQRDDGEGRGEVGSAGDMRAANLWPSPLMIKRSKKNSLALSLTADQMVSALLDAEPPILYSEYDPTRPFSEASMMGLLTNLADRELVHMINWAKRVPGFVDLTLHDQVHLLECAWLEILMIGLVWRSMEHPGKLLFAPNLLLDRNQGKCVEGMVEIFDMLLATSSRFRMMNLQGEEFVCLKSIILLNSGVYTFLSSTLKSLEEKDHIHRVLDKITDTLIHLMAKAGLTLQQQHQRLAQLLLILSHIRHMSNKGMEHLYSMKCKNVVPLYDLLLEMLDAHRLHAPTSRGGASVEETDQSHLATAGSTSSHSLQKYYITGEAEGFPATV
Chain of CCAAT/enhancer-binding protein beta (Homo sapiens) (P17676 whole entry, looked up): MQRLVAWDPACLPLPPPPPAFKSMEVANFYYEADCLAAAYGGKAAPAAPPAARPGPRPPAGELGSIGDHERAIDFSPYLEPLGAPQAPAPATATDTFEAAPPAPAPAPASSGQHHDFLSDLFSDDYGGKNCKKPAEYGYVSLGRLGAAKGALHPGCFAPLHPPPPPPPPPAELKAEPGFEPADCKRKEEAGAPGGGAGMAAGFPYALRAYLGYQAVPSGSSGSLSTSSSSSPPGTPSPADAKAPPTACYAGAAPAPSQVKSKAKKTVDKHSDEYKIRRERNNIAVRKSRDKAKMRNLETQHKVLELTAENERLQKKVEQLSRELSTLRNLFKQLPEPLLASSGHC
Chain of Transcription factor E2F1 (Homo sapiens) (Q01094 whole entry, looked up): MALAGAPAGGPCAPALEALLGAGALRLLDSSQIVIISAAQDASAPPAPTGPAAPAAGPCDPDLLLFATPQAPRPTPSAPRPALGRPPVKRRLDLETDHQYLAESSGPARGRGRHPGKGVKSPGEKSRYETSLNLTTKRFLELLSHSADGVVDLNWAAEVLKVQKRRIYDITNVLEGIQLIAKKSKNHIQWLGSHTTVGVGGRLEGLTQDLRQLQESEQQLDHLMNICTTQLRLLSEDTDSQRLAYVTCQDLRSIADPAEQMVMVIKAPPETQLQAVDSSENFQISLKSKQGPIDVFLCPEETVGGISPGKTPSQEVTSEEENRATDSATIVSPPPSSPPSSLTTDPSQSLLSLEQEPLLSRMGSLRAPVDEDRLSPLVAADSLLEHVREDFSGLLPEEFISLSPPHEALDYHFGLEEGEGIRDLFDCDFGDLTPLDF

Take `CC1(O)CSC(C)(O)CS1` (configuration not stated): the call in experiment [1], in [2], in [3], in experiment [4], in experiment [5] and in experiment [6] was inactive. In addition, the call in [7] and in experiment [8] was inactive.

On to `CC1=CCCC(C)(C)C12CCC(C)O2` (configuration not stated), for which the outcome in [9], in experiment [10], in [11], in [12], in experiment [13] and in experiment [14] was inactive. The outcome in experiment [15], in experiment [16], in experiment [17], in experiment [18], in experiment [19] and in experiment [3] was inactive. Besides, the outcome in experiment [5], in experiment [20], in experiment [6], in experiment [7] and in experiment [8] was inactive.

As a reminder, the AC50 is the concentration giving half of the maximal activity seen. As to `Nc1nc(N)c2nc(-c3ccccc3)c(N)nc2n1`, the result in experiment [1], in [2], in experiment [3], in experiment [4], in experiment [5] and in [20] was inactive. The compound was called inactive in [7]. Moreover, the AC50 in [2] was 85.6 µM (active); in [3], 32.3 µM (active) and 16.7 µM (active); in experiment [5] it was 33.5 µM (active); in experiment [6] it was 17.5 µM (active) and 38.9 µM (active) and 28 µM (active); in experiment [8], 26.9 µM (active) and 21.1 µM (active) and 29.1 µM (active).

As for `O=[N+]([O-])c1ccc(ON=Cc2cc(Br)c(O)c(Br)c2)c([N+](=O)[O-])c1`, the result in experiment [1], in experiment [2], in experiment [20] and in experiment [7] was inactive. Also, the AC50 in [3] is 79 µM (active); in experiment [4] it was 34.4 µM (active); in experiment [5] it was 8.26 µM (active); in experiment [6], 13.8 µM (active); in experiment [8], 75.9 µM (active).

For the compound `O=[N+]([O-])c1cc[n+]([O-])cc1`, the compound was called inactive in experiment [1], in experiment [2], in [3], in experiment [4], in [20] and in [6]. The outcome in experiment [7] and in experiment [8] was inactive.

Turning to `CCOC(=O)c1ccccc1`, the AC50 in [9] is 68.7 µM (active). The outcome in [10], in [11], in [12], in experiment [13], in experiment [14] and in experiment [15] was inactive. Besides, the compound was called inactive in [16], in [17], in [18], in experiment [19], in experiment [2] and in experiment [3]. The outcome in [4], in experiment [5], in experiment [20] and in [6] was inactive.

Take `CCC(C)(CCC(C)C)C(=O)O` (configuration not stated): the result in experiment [9], in [10], in experiment [11], in experiment [12], in [13] and in [14] was inactive. Moreover, the result in [15], in [16], in [17], in experiment [18] and in experiment [19] was inactive.
